From the supplement of paper PMC12494721
Where a name gives a salt, the structure may show the parent alone.

Tests used:
Conditions in all cases: incubation time: 27 h, anaerobic, 37 °C;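 for the amine columns active = adjusted P below 0.05 in both replicates with a change the same way and a mean fold change under 0.8 or over 1.25; inactive = the rest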
[1] = test system: Clostridium sporogenes DSM 1664; test: growth (OD595) fold change vs plate DMSO controls (fold change (ratio)); higher = more growth
Method in brief: (§1)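 Anaerobic 27 h, 37 °C mGAM 96-well cultures were shaken, then read for absorbance at 595 nm. Values were blank-subtracted and corrected for compound background using 20 µM compound solutions in water. A calibration factor of 5 converted them to OD. Growth is the fold change versus the median of plate DMSO controls. Fold changes above 1.5 were set to NA, and values are the mean of 2 biological replicates.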

Escherichia coli IAI1 [2] = test: as above
Method in brief: as §1

[3] = test system: Klebsiella aerogenes DSM 30053; test: as above
Method in brief: as §1

[4] = test system: Ruminococcus gnavus DSM 108212; test: as above
Method in brief: as §1

[5] = test system: Klebsiella aerogenes DSM 30053; test: fold change of Histamine concentration vs plate DMSO controls (fold change (ratio)); higher = more amine produced, active = hit call of the paper (significant change in both replicates, either direction)
Method in brief: (§2)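 Anaerobic mGAM cultures of four gut bacterial strains were grown at 37 °C for 27 h in 80 µL wells, starting at OD 0.1 before 1:1 dilution. Compounds were at 20 µM final (sweeteners 50 µM). Whole cultures were extracted with cold acetonitrile/methanol containing 0.1% formic acid and centrifuged. Amines were quantified by LC–triple-quadrupole MS (dynamic MRM) against external calibration curves and drift-corrected within batch. Each value is the fold change versus plate DMSO controls, averaged over 2 biological replicates.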

[6] = test system: Clostridium sporogenes DSM 1664; test: fold change of Tryptamine concentration vs plate DMSO controls (fold change (ratio)); higher = more amine produced, active = hit call of the paper (significant change in both replicates, either direction)
Method in brief: as §2

[7] = test system: Ruminococcus gnavus DSM 108212; test: as above
Method in brief: as §2

Escherichia coli IAI1 [8] = test: fold change of Putrescine concentration vs plate DMSO controls (fold change (ratio)); higher = more amine produced, active = hit call of the paper (significant change in both replicates, either direction)
Method in brief: as §2

[9] = test system: Klebsiella aerogenes DSM 30053; test: as above
Method in brief: as §2

Escherichia coli IAI1 [10] = test: fold change of Cadaverine concentration vs plate DMSO controls (fold change (ratio)); higher = more amine produced, active = hit call of the paper (significant change in both replicates, either direction)
Method in brief: as §2

[11] = test system: Klebsiella aerogenes DSM 30053; test: as above
Method in brief: as §2

[12] = test system: Ruminococcus gnavus DSM 108212; test: fold change of 2-Phenylethylamine concentration vs plate DMSO controls (fold change (ratio)); higher = more amine produced, active = hit call of the paper (significant change in both replicates, either direction)
Method in brief: as §2

Structure (SMILES) | growth [1] | growth (Escherichia coli IAI1 [2]) | growth [3] | growth [4] | fold change of Histamine concentration [5] | fold change of Tryptamine concentration [6] | fold change of Tryptamine concentration [7] | fold change of Putrescine concentration (Escherichia coli IAI1 [8]) | fold change of Putrescine concentration [9] | fold change of Cadaverine concentration (Escherichia coli IAI1 [10]) | fold change of Cadaverine concentration [11] | fold change of 2-Phenylethylamine concentration [12]
CCn1cc(C(=O)O)c(=O)c2cnc(N3CCCC3)nc21 [Piromidic acid] (20 µM) | 1.09 | 1.01 | 1 | 0.973 | 0.944 (inactive) | 1.02 (inactive) | 1.06 (inactive) | 0.913 (inactive) | 1.02 (inactive) | 1.06 (inactive) | 0.999 (inactive) | 1.09 (inactive)
COCCCOc1ccnc(C[S+]([O-])c2nc3ccccc3[nH]2)c1C (stereo not drawn) [Rabeprazole sodium salt] (20 µM) | 1.24 | 0.993 | 1.03 | 1.26 | 0.965 (inactive) | 1.09 (inactive) | 1.15 (inactive) | 0.886 (inactive) | 0.95 (inactive) | 0.955 (inactive) | 1.03 (inactive) | 1.23 (inactive)
Cc1cn([C@H]2C[C@H](N=[N+]=[N-])[C@@H](CO)O2)c(=O)[nH]c1=O [Zidovudine] (20 µM) | 0.921 | 0.825 | 0.946 | 1.45 | 1.12 (inactive) | 1.04 (inactive) | 1.02 (inactive) | 0.549 (inactive) | 1.07 (inactive) | 1.79 (inactive) | 0.981 (inactive) | 1.11 (inactive)
COc1ccc(C(=O)NCc2cccnc2)cc1C(=O)NCc1cccnc1 [Picotamide monohydrate] (20 µM) | 0.983 | 0.972 | 0.998 | 0.842 | 1.07 (inactive) | 1.06 (inactive) | 0.926 (inactive) | 0.989 (inactive) | 1.05 (inactive) | 0.962 (inactive) | 1.02 (inactive) | 0.866 (inactive)
CC(=O)Nc1nnc(S(N)(=O)=O)s1 [Acetazolamide] (20 µM) | 1.04 | 0.95 | 1.04 | 0.746 | 1.04 (inactive) | 0.973 (inactive) | 1.02 (inactive) | 0.965 (inactive) | 1.06 (inactive) | 0.971 (inactive) | 1.11 (inactive) | 1.09 (inactive)
CC1=C(C(=O)O)N2C(=O)[C@@H](NC(=O)[C@H](N)C3=CCC=CC3)[C@H]2SC1 [Cephradine monohydrate] (20 µM) | 1.11 | 1.04 | 1.02 | 1.07 | 0.968 (inactive) | 1.04 (inactive) | 1 (inactive) | 1.05 (inactive) | 1 (inactive) | 0.921 (inactive) | 0.988 (inactive) | 0.994 (inactive)
O=C(O)CCNC(=O)c1ccc(/N=N/c2ccc(O)c(C(=O)O)c2)cc1 [Balsalazide disodium salt] (20 µM) | 1 | 1 | 1.02 | 0.934 | 0.892 (inactive) | 0.993 (inactive) | 1.21 (inactive) | 0.893 (inactive) | 1.01 (inactive) | 0.963 (inactive) | 1.11 (inactive) | 1.51 (active)
C[C@H]1O[C@H](O[C@H]2[C@H](O)[C@@H](O)[C@@H](O[C@@H]([C@H](O)[C@@H](O)C=O)[C@H](O)CO)O[C@@H]2CO)[C@H](O)[C@@H](O)[C@@H]1N[C@H]1C=C(CO)[C@@H](O)[C@H](O)[C@H]1O [Acarbose] (20 µM) | 0.918 | 1.03 | 1.04 | 1.05 | 1.15 (inactive) | 1.02 (inactive) | 0.997 (inactive) | 0.948 (inactive) | 1.07 (inactive) | 1.12 (inactive) | 0.996 (inactive) | 0.978 (inactive)
CN(N=O)C(=O)N[C@H]1C(O)O[C@H](CO)[C@@H](O)[C@@H]1O (mixture of isomers) [Streptozotocin] (20 µM) | 1.04 | 1.19 | 1 | 0.279 | 0.835 (inactive) | 0.798 (inactive) | 0.312 (active) | 1.04 (inactive) | 0.962 (inactive) | 1.31 (active) | 0.993 (inactive) | 0.376 (inactive)
CC[N+](C)(C)c1cccc(O)c1 [Edrophonium chloride] (20 µM) | 1.07 | 1.06 | 1.01 | 1.17 | 1.07 (inactive) | 0.998 (inactive) | 1.14 (inactive) | 1.01 (inactive) | 1.03 (inactive) | 0.919 (inactive) | 1 (inactive) | 1.11 (inactive)
CC(COc1ccccc1)NC(C)C(O)c1ccc(O)cc1 (stereo not drawn) [Isoxsuprine hydrochloride] (20 µM) | 1.07 | 1 | 1 | 1.01 | 0.819 (inactive) | 1.05 (inactive) | 0.977 (inactive) | 1.05 (inactive) | 1 (inactive) | 0.927 (inactive) | 1.03 (inactive) | 0.966 (inactive)
Nc1c(CC(=O)O)cccc1C(=O)c1ccc(Br)cc1 [Bromfenac] (20 µM) | 1.21 | 1.15 | 1.04 | 1.13 | 0.965 (inactive) | 1.01 (inactive) | 1.08 (inactive) | 1.02 (inactive) | 1 (inactive) | 0.911 (inactive) | 1.01 (inactive) | 1.15 (inactive)
CC(C)(C(=O)O)c1ccc(C(O)CCCN2CCC(C(O)(c3ccccc3)c3ccccc3)CC2)cc1 (stereo not drawn) [Fexofenadine hydrochloride] (20 µM) | 1.1 | 1.02 | 1.09 | 1.19 | 0.876 (inactive) | 1.04 (inactive) | 0.978 (inactive) | 0.971 (inactive) | 0.999 (inactive) | 1.02 (inactive) | 1.01 (inactive) | 0.993 (inactive)
CC1(C)S[C@@H]2[C@H](NC(=O)[C@H](N)c3ccccc3)C(=O)N2[C@H]1C(=O)OC1OC(=O)c2ccccc21 (stereo partly drawn) [Talampicillin hydrochloride] (20 µM) | 0 | 0.00609 | 0.378 | 0.146 | 0.797 (active) | 0.0102 (active) | 0.0823 (active) | 0.252 (active) | 0.971 (inactive) | 0.867 (inactive) | 1.13 (inactive) | 0.0586 (active)
CCCCCCCC/C=C\CCCCCCCC(N)=O [Oleamide] (20 µM) | 0.884 | 0.989 | 1.01 | 0.968 | 0.969 (inactive) | 1.01 (inactive) | 0.895 (inactive) | 1.02 (inactive) | 1.01 (inactive) | 1.06 (inactive) | 1 (inactive) | 0.862 (inactive)
CCC[C@@H]1C[C@@H](C(=O)N[C@@H]([C@H]2O[C@H](SC)[C@H](O)[C@@H](O)[C@H]2O)[C@@H](C)O)N(C)C1 [Lincomycin hydrochloride] (20 µM) | 0.767 | 0.925 | 0.981 | 0.121 | 0.952 (inactive) | 0.761 (active) | 0.129 (active) | 0.531 (inactive) | 0.682 (active) | 0.967 (inactive) | 1.02 (inactive) | 0.117 (active)
Oc1ccc(C2CNCCc3c2cc(O)c(O)c3Cl)cc1 (stereo not drawn) [Fenoldopam] (20 µM) | 1.08 | 0.952 | 0.998 | 0.973 | 1.02 (inactive) | 0.95 (inactive) | 1.03 (inactive) | 1.01 (inactive) | 0.988 (inactive) | 1.04 (inactive) | 0.987 (inactive) | 1.03 (inactive)
CN(C)CCN(Cc1ccccc1)c1ccccn1 [Tripelennamine hydrochloride] (20 µM) | 1.03 | 0.99 | 1.02 | 0.946 | 0.957 (inactive) | 1.01 (inactive) | 1.02 (inactive) | 0.85 (inactive) | 1.01 (inactive) | 1.38 (active) | 1 (inactive) | 1.03 (inactive)
N[C@@H]1CONC1=O [D-cycloserine] (20 µM) | 0.977 | 0.973 | 1.09 | 0.926 | 0.897 (inactive) | 0.958 (inactive) | 0.931 (inactive) | 1 (inactive) | 1.03 (inactive) | 1.02 (inactive) | 1.05 (inactive) | 0.868 (inactive)
CN[C@@H]1[C@H](O[C@H]2[C@H](O[C@H]3[C@H](O)[C@@H](O)[C@H](N=C(N)N)[C@@H](O)[C@@H]3N=C(N)N)O[C@@H](C)[C@]2(O)C=O)O[C@@H](CO)[C@H](O)[C@H]1O [Streptomycin sulfate] (20 µM) | 0.95 | 0.989 | 0.957 | 1.15 | 0.988 (inactive) | 1.12 (inactive) | 1.02 (inactive) | 0.983 (inactive) | 1 (inactive) | 1.03 (inactive) | 0.977 (inactive) | 0.994 (inactive)
CCC(=O)O[C@@H](O[P@](=O)(CCCCc1ccccc1)CC(=O)N1C[C@H](C2CCCCC2)C[C@H]1C(=O)O)C(C)C [Fosinopril] (20 µM) | 1.01 | 1.09 | 1.05 | 1.08 | 1.06 (inactive) | 0.979 (inactive) | 1.05 (inactive) | 1.3 (inactive) | 1.01 (inactive) | 0.939 (inactive) | 1 (inactive) | 1.08 (inactive)
C[C@]12CCC(=O)C=C1C=C[C@@H]1[C@@H]2CC[C@@]2(C)[C@H]1CC[C@@]21CCC(=O)O1 [Canrenone] (20 µM) | 1.01 | 1.03 | 1.01 | 1.03 | 0.908 (inactive) | 1 (inactive) | 1.12 (inactive) | 0.86 (inactive) | 0.967 (inactive) | 0.878 (inactive) | 1.02 (inactive) | 1.14 (inactive)
Nc1ccc(S(=O)(=O)NC(=O)c2ccccc2)cc1 [Sulfabenzamide] (20 µM) | 1.18 | 1.07 | 1.05 | 1.1 | 0.998 (inactive) | 1.07 (inactive) | 1.04 (inactive) | 0.947 (inactive) | 0.991 (inactive) | 0.967 (inactive) | 1.01 (inactive) | 1.09 (inactive)
CC[C@H]1OC(=O)[C@H](C)[C@@H](O[C@H]2C[C@@](C)(OC)[C@@H](O)[C@H](C)O2)[C@H](C)[C@@H](O[C@@H]2O[C@H](C)C[C@H](N(C)C)[C@H]2O)[C@](C)(O)C[C@@H](C)C(=O)[C@H](C)[C@@H](O)[C@]1(C)O [Erythromycin] (20 µM) | 0.0078 | 0.762 | 1.16 | 0.129 | 0.3 (inactive) | 0.0554 (active) | 0.144 (active) | 0.459 (inactive) | 0.936 (inactive) | 0.942 (inactive) | 1.07 (inactive) | 0.137 (active)
